The full data set covers some 7,900 targets. This sample favours those with a hit. About 0.6% of all pairs of compound and target were hits. Values without a mark were called inactive.
How the values were obtained:
Test in all cases: log2 fold change, soluble protein after heating vs DMSO (PISA); higher = thermal stabilisation; K562 cells, 10 uM, 30 min; active = over 0.2 and 3.5 SD of the protein, either way, in both replicates (recomputed)
[1] = compound: C1COCCN1CCN2C3=CC=CC=C3N=C2NC(=O)C4=CC(=CC=C4)[N+](=O)[O-] [IRAK-1-4 Inhibitor I]
In short: (§1)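 Thermal stability values are relative to control samples and come from duplicates. They are expressed as log2 fold changes. For measurement, K562 cells (2×10^6 cells/mL) received 10 μM compound for 30 min, and aliquots were heated for 3 min over 48°C-58°C, pooled, and extracted at 4°C in PBS with 0.5% NP-40. Soluble protein, the supernatant after 21,000xg for 90 min, was quantified by TMTpro 16plex LC-MS/MS with equalised channel sums.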

[2] = compound: C=CC(=O)N1CCC[C@@H](n2nc(-c3ccc(Oc4ccccc4)cc3)c3c(N)ncnc32)C1 [ibrutinib]
In short: as §1

[3] = compound: CC(=O)c1cnc2ccc(-c3cc(Cl)c(O)c(Cl)c3)nc2c1N[C@H]1CC[C@H](CN(C)C)CC1
In short: as §1

[4] = compound: CC(C)(C)Cn1c(N)nc2ccc(-c3[nH]c(C(C)(C)C)nc3-c3ccc(F)cc3)nc21 [ralimetinib]
In short: as §1

[5] = compound: CC(C)(O)CC(=O)NCCn1ccc2ncnc(Nc3ccc(Oc4cccc(C(F)(F)F)c4)c(Cl)c3)c21
In short: as §1

[6] = compound: CC(C)C1=C2N=C(C=C(N2N=C1)NCC3=CC=CC=C3)NCCCCCCN
In short: as §1

[7] = compound: CC(C)C[C@@H](C=O)NC(=O)[C@H](CC(C)C)NC(=O)[C@H](CC(C)C)NC(=O)OCc1ccccc1
In short: as §1

[8] = compound: CC(C)N(C[C@H]1O[C@@H](n2cnc3c(N)ncnc32)[C@H](O)[C@@H]1O)[C@H]1C[C@@H](CCc2nc3cc(C(C)(C)C)ccc3[nH]2)C1 [pinometostat]
In short: as §1

[9] = compound: CC1=C(C(CC(=O)N1)C2=CC=C(C=C2)C(F)(F)F)C(=O)NC3=C(C=C4C(=C3)C=NN4)F
In short: as §1

[10] = compound: CC1=C(C2=C(C=C1)C(=O)C3=CC=CC=C3N2CCCN)C
In short: as §1

UniProt Q13242, sequence (Q13242 whole entry, looked up): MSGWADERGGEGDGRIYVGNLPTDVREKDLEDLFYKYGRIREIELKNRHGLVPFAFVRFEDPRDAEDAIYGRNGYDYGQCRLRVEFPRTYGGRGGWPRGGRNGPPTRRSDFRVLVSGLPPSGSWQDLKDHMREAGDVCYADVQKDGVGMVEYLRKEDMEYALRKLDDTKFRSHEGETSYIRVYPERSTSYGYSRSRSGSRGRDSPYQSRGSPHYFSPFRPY
UniProt Q9UQ35, sequence (Q9UQ35 whole entry, looked up): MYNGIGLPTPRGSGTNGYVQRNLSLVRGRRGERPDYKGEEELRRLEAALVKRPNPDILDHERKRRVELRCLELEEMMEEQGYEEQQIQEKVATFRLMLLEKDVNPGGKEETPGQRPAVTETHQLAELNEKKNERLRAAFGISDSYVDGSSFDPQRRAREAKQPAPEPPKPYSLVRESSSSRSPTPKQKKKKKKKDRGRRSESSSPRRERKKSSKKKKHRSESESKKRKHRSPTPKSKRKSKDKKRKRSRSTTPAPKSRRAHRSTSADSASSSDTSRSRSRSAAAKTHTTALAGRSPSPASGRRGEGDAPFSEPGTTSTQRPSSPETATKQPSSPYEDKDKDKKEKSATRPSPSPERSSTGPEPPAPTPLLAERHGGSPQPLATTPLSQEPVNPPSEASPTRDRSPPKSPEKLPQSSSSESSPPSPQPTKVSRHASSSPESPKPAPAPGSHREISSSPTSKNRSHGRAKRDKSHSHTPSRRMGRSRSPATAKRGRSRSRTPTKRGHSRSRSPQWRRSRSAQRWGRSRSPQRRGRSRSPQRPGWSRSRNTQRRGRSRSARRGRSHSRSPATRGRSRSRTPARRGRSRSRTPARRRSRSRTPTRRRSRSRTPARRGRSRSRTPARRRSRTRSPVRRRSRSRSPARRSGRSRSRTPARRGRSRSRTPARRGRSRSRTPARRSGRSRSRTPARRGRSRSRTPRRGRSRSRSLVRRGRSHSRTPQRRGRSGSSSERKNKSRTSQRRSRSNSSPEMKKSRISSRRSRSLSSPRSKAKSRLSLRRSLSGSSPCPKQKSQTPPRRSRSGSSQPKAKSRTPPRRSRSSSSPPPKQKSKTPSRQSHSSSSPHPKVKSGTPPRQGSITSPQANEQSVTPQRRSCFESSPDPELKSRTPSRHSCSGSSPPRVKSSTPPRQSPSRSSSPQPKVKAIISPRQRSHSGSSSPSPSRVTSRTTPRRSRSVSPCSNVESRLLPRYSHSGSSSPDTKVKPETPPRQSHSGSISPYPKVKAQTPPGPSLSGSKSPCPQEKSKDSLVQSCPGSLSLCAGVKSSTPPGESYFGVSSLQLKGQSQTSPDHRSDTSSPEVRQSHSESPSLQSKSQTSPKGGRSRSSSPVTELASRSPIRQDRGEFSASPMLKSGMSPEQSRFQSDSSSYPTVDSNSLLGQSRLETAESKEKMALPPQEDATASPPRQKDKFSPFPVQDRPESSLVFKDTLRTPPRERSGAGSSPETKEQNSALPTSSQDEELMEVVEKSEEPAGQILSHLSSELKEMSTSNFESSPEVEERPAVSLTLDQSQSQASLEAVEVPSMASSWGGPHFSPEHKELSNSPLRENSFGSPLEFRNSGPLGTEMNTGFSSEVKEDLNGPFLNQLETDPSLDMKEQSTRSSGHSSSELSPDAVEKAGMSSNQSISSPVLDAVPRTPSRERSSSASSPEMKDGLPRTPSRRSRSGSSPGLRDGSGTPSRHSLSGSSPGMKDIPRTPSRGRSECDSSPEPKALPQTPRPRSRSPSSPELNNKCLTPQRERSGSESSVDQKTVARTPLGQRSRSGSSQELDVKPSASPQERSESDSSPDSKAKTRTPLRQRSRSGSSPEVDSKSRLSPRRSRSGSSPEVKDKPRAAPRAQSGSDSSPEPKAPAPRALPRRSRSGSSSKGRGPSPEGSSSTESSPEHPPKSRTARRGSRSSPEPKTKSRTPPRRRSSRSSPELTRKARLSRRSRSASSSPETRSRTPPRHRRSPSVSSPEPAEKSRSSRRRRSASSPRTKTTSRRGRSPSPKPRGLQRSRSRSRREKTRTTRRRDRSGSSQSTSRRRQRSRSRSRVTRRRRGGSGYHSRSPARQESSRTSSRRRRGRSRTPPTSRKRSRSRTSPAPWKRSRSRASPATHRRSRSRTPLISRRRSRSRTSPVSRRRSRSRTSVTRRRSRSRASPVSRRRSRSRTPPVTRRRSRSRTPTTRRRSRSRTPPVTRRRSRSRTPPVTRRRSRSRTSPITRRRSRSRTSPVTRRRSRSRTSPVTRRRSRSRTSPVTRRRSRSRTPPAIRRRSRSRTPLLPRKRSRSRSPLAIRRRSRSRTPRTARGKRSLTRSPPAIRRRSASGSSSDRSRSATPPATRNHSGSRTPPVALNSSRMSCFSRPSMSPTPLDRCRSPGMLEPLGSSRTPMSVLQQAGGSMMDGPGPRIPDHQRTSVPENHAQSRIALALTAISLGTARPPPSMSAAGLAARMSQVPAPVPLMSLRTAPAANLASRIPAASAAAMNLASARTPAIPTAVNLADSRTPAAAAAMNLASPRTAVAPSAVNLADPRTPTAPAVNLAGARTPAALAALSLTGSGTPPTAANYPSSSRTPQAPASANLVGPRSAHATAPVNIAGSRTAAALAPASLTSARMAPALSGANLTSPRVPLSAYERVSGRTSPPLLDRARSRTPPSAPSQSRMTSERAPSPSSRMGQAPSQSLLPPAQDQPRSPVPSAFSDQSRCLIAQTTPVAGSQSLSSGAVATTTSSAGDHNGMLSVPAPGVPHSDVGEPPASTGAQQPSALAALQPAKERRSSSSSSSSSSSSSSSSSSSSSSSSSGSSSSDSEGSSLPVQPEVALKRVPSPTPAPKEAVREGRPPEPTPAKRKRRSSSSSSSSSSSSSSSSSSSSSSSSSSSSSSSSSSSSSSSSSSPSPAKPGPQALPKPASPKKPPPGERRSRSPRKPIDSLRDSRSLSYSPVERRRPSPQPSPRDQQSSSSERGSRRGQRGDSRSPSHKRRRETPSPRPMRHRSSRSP
UniProt Q8NEF9, sequence (Q8NEF9 whole entry, looked up): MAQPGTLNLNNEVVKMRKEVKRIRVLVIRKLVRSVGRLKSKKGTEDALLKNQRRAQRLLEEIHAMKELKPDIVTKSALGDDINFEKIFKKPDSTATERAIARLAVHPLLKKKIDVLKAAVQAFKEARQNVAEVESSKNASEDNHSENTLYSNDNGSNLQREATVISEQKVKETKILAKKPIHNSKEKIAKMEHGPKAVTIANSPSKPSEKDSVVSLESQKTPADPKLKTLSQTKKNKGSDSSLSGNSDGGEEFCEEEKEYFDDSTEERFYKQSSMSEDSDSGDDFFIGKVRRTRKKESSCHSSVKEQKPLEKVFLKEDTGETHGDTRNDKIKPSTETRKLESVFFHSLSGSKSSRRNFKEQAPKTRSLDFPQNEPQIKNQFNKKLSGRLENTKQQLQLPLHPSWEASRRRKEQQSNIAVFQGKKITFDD
UniProt Q92844, sequence (Q92844 whole entry, looked up): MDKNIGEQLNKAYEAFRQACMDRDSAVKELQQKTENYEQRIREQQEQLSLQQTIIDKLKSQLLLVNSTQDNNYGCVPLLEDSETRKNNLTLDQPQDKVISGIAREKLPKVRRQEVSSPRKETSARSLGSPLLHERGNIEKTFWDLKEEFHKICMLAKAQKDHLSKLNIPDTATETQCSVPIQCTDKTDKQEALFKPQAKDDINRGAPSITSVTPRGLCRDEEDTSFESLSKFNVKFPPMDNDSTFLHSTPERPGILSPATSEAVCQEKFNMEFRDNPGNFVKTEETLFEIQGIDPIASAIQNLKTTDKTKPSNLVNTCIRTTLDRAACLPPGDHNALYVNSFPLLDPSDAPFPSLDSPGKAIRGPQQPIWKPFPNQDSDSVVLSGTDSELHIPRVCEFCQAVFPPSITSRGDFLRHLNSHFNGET
UniProt Q8IWZ8, sequence (Q8IWZ8 whole entry, looked up): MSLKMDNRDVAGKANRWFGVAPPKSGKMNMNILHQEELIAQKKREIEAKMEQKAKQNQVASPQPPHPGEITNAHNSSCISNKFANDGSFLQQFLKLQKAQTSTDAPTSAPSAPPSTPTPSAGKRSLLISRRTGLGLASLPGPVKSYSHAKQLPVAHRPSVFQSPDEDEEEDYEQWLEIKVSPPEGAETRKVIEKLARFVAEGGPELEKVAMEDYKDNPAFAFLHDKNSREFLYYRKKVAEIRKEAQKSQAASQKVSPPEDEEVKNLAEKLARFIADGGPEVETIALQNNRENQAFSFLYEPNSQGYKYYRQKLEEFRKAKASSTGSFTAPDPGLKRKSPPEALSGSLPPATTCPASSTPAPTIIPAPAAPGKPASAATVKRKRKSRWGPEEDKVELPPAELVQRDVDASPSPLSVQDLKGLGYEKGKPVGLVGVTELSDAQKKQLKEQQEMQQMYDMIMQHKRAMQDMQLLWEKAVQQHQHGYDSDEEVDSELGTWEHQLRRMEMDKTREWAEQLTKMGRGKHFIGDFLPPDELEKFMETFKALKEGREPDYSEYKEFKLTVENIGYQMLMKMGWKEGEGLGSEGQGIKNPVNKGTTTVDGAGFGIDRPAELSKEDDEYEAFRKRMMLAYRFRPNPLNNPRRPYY
UniProt O14975, sequence (O14975 whole entry, looked up): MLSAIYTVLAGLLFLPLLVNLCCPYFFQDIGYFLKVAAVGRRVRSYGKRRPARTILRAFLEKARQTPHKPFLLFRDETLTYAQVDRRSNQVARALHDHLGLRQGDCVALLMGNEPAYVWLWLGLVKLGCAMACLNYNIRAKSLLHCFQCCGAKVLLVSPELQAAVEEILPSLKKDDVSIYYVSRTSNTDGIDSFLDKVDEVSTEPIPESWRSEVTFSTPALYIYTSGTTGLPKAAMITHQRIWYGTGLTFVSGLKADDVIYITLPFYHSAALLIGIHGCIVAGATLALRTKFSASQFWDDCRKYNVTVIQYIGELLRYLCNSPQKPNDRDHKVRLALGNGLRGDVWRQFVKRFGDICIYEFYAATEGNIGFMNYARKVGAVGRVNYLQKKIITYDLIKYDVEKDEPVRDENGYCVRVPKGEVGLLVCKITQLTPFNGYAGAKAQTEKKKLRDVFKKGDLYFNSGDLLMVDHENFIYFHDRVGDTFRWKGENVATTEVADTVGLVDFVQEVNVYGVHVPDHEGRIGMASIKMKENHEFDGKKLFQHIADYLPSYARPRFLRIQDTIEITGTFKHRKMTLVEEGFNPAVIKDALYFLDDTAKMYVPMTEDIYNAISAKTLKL

Target	log2 fold change [1]	log2 fold change [2]	log2 fold change [3]	log2 fold change [4]	log2 fold change [5]	log2 fold change [6]	log2 fold change [7]	log2 fold change [8]	log2 fold change [9]	log2 fold change [10]
TIPRL (UniProt O75663)	-0.011	-0.005	-0.067	-0.007	-0.065	-0.173	0.048	-0.015	0.069	0.017
SRRM2 (UniProt Q9UQ35)	-0.074	-0.015	-0.326	0.063	0.01	-0.258	0.002	0.005	-0.005	-0.181
SMG1 (UniProt Q96Q15)	-0.088	0.021	-0.002	0.012	0.002	0.007	-0.014	-0.06	0.045	0.054
SMARCA4 (UniProt P51532)	-0.155	-0.136	-0.056	0.255	0.027	-0.397	0.16	0.193	–	–
SOAT1 (UniProt P35610)	0.1	-0.008	-0.031	0.031	-0.04	-0.014	0.303	-0.017	-0.041	0.053
SRFBP1 (UniProt Q8NEF9)	-0.081	-0.037	-0.099	-0.022	0.091	0.137	0.25	0.018	0.21	0.023
SUGP1 (UniProt Q8IWZ8)	0.008	-0.024	-0.08	-0.023	-0.003	-0.127	0.061	-0.017	0.011	-0.003
SLC27A2 (UniProt O14975)	-0.039	0.144	-0.125	0.013	0.366 (active)	0.015	0.055	0.01	-0.045	0.03
SMCHD1 (UniProt A6NHR9)	-0.268	-0.007	-0.344	0.108	0.068	-0.067	0.038	0.092	-0.08	0.406
TJP1 (UniProt Q07157)	-0.033	0.03	-0.443 (active)	0.028	-0.02	-0.003	0.014	0.037	0.007	0.034
STK38L (UniProt Q9Y2H1)	-0.084	-0.048	-0.181	-0.577	-0.035	-0.148	0.385	0.051	0.013	-0.023
TANK (UniProt Q92844)	-0.035	0.087	-0.181	0.034	-0.024	0.007	0.127	-0.047	0.033	-0.053
SRSF9 (UniProt Q13242)	-0.094	0.106	-0.13	0.199	0.219	0.019	0.171	0.29	-0.011	–
SMC5 (UniProt Q8IY18)	0.041	0.062	-0.045	0.046	0.029	0.161	0.036	0.008	-0.031	-0.332 (active)
SRSF3 (UniProt P84103)	-0.207	0.11	-0.035	0.112	0.19	0.083	0.152	0.064	0.125	-0.134
SORT1 (UniProt Q99523)	0.044	0.044	0.031	-0.005	-0.027	-0.202	-0.028	-0.03	-0.002	-0.019
SNRPD3 (UniProt P62318)	0.002	-0.006	0.067	-0.022	0.208	0.162	0.017	0.027	-0.008	0.022
SPG11 (UniProt Q96JI7)	-0.027	0.128	-0.065	-0.151	0.103	0.051	0.405	0.035	0.03	0.097
SMARCA5 (UniProt O60264)	-0.108	-0.135	0.103	0.033	-0.113	-0.025	0.084	0.068	-0.135	-0.97 (active)
SPAG9 (UniProt O60271)	-0.003	-0.003	0.022	0	-0.045	-0.219 (active)	0.016	0.028	0.011	-0.004
SPAST (UniProt Q9UBP0)	0.054	-0.015	-0.073	0.015	-0.157	-0.063	0.013	0.002	-0.019	0.114
SNUPN (UniProt O95149)	0.037	-0.039	-0.089	-0.026	-0.045	-0.034	0.037	0.07	-0.002	-0.184
TGFBRAP1 (UniProt Q8WUH2)	-0.088	-0.067	-0.119	0.33	-0.108	-0.424	-0.037	0.046	0.052	-0.017
THADA (UniProt Q6YHU6)	0.007	-0.026	-0.062	0.053	-0.166	-0.225	-0.071	0.016	-0.05	-0.047
SMAD2 (UniProt Q15796)	-0.145	0.05	-0.091	-0.069	-0.088	-0.015	0.124	-0.125	-0.192	0.079
TBC1D20 isoform 3 (UniProt Q96BZ9)	0.02	0.004	-0.124	-0.104	-0.087	-0.099	-0.017	0	-0.061	–
SULT1A1 (UniProt P50225)	-0.077	0.044	-0.099	-0.029	-0.104	-0.104	-0.056	0.001	0.014	0.048
SLC38A9 (UniProt Q8NBW4)	-0.028	-0.005	-0.019	0	0.089	-0.368 (active)	0.049	-0.023	0.023	-0.1
STK4 (UniProt Q13043)	-0.012	-0.078	-0.233 (active)	0.002	-0.018	-0.019	0.015	0.008	0.023	0.019
SNX9 (UniProt Q9Y5X1)	-0.011	0.025	-0.043	0.005	0.002	0.014	0.029	0.04	0.024	0.02

— the supplement of paper PMC10849652
